Marburg entry inh = blocks Marburg virus binding to or entry into cells | AID 540276 | Marburg virus pseudotyped entry inhibition, cell reporter | hit rate 1.8% among 300,000 | Potency, µM (titrated, usually from 37.8 µM), hits mostly inhibitors; calls by dose curve; tested in HEK293 cells
LASV entry inh = blocks Lassa virus binding to or entry into cells; Lassa virus pseudotype entry inhibition, cell reporter; Potency, µM (series often up to 37.9 µM), actives largely listed as inhibitors; hit rate 1.2% among 300,000; calls by dose curve; tested in HEK293 cells; note: nearly all actives have a fitted effect of over 50% in size
HCMV inh = blocks human cytomegalovirus replication; HFF cells, HCMV-luciferase reporter, 72 h; stronger effect = lower value; activity change, negative = inhibition, % at 57.5 µM; hit rate 4.5% among 410,000; AID 1259415; in the data active = activity change below about -60%; inconclusive = no clear call, values can overlap the other calls; inactive = above about -39%
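Two compound doses tested in HFFs infected with HCMV-luciferase, MOI 1 PFU/cell, 72 h at 37C. Lysate luminescence read with OneGlo; data normalized against buffer-only and 10uM Salinomycin inhibitor controls.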
FMDV antiviral = antivirals against foot and mouth disease virus | FMDV antiviral cell-based qHTS | Potency, µM (titrated, usually from 57.9 µM), hits mostly inhibitors | hit rate 1.2% among 410,000; calls by dose curve; tested in HEK293T cells; note: read-out not given here; nearly all actives have a fitted effect of over 45% in size
Vaccinia mCherry = vaccinia inhibition (mCherry reporter). Potency, µM (doses to about 36.5 µM), hits mostly inhibitors. Vaccinia virus mCherry reporter infection, fluorescence. hit rate 0.63% among 310,000; calls by dose curve; tested in A549 cells; note: nearly all actives have a fitted effect of over 35% in size
Vaccinia Venus = inhibitors of vaccinia virus (Venus reporter); Potency, µM (series often up to 36.5 µM), most hits filed as inhibitors; Vaccinia virus Venus reporter expression, fluorescence; hit rate 0.46% among 330,000; AID 720580; calls by dose curve; tested in A549 cells; note: nearly all actives have a fitted effect of over 30% in size
Hits are given with their value; . = inactive; ? = inconclusive; / = no result shown; + = active, no number; ! = a repeat was not active; [ ] = another dose, or the depositor's remark. Shown are actives, neighbours in structure and some others; about 6.5% of the full set was active somewhere.

SMILES	Marburg entry inh	LASV entry inh	HCMV inh	FMDV antiviral	Vaccinia mCherry	Vaccinia Venus
Cc1cccc(C)c1NC(=O)C(C(C)C)N1C(=O)C(=O)c2ccccc21 (stereo not given)	/	/	.	/	/	/
Cc1nnc2ccc(N3CCC4(CC3)OCCO4)nn12	?	.	-62	.	.	.
CCOC(=O)[C@H]1[C@H]2COc3ccc(OC)cc3[C@@H]2N2C(=O)c3ccccc3NC(=O)[C@@]12C	/	/	-80	.	.	.
Cc1cccc(C)c1NC(=O)c1nc(S(=O)(=O)Cc2ccccc2)ncc1Cl	11µM	?	-100	28µM	.	.
Cn1ncc(Cl)c1C(=O)N1CCN(C23CC4CC(CC(C4)C2)C3)CC1	.	?	-77.0	.	.	.
Cc1cc(/C=N/n2cnnc2)c(C)n1-c1ccc(OCc2ccc(Cl)cc2Cl)cc1	8.91µM	7.08µM	/	.	/	?
CC(=O)Nc1ccc(S(=O)(=O)Oc2ccc(C(=S)N3CCC(O)CC3)cc2)cc1	?	.	-72	?	.	.
CCN(CC)c1ccc(NC(=O)c2cc(OC)cc(OC)c2)c(C)c1	?	?	-85	.	?	?
COc1ccc2c(c1)OC(C)CN(CCNC(=O)c1ccc(-n3cccn3)cc1)C2 (stereo not given)	/	/	/	.	.	.
CCc1cccc(N2C(=O)CS(=O)(=O)C23C(=O)N(Cc2ccccc2)c2ccc(C)cc23)c1 (stereo not given)	/	?	.	?	.	.
COc1cc2c(cc1OC)C(C)N(C(=S)Nc1ccccc1)CC2 (stereo not given)	.	?	.	.	.	.
O=C(c1ccc(-c2ccc([N+](=O)[O-])cc2)o1)N1CCCCC1	.	.	.	.	/	/
COc1ccc(C(=O)OCC(=O)c2c[nH]c3ccccc23)cc1OC	/	/	.	.	/	/
O=c1c(-c2ccc(F)cc2)nc2cnc(Oc3cccc(Cl)c3)nc2n1C[C@H]1CCCO1	/	/	/	.	/	/
Cc1oc2c(c(C)cc3oc(=O)c(CC(=O)NCCc4ccccc4)c(C)c32)c1C	?	.	?	.	.	.
COc1ccc(N(CC(O)Cn2c3ccccc3c3ccccc32)S(=O)(=O)c2ccccc2)cc1 (stereo not given)	?	.	-78	?	/	?
CCCc1ccc(C(=O)NC(=O)c2ccccc2O)cc1	8.9µM	10µM	-89	?	.[7.34 µM]	.[7.34 µM]
CCOC(=O)c1c(C)c(-c2ccccc2)n(CC(=O)Nc2cc(C)ccc2OC)c1C	.	/	.	.	.	.
Cc1ccc(C(=O)c2sc(Nc3ccc(F)cc3)nc2N)c(C)c1	/	.	?	.	?	.
Cc1cccc(CN2C(=O)/C(=C\c3ccc(C(=O)NCCN4CCOCC4)cc3)Sc3ccccc32)c1	?	?	/	39.8µM	.	.
c1ccc([C@H]2NCCc3c2[nH]c2ccccc32)cc1	.	/	/	/	/	/
Cc1ccccc1OCc1nc2ccccc2c(=O)n1/N=C/c1cn[nH]c1-c1ccccc1	15.8µM	10µM	.	?	?	?
Cc1ccc(S(=O)(=O)CCC(=O)N(CCCN2CCOCC2)c2nc3ccccc3s2)cc1	?	?	.	.	14µM	?
CC(C)C1CC(CCNCc2ccc(N(C)C)cc2)(c2ccccc2)CCO1 (stereo not given)	?	?	?	.	?	.
C=CCn1c(-c2ccc(OC)cc2)csc1=Nc1c(C)n(C)n(-c2ccccc2)c1=O	.	.	?	22µM	/	?
SMILES	Marburg entry inh	LASV entry inh	HCMV inh	FMDV antiviral	Vaccinia mCherry	Vaccinia Venus
CCc1ccc(CNCc2cccs2)cc1	.	/	.	.	.	.
O=C(NCc1ccccc1)C1Cc2c(-c3ccc4c(c3)OCO4)ccnc2O1 (stereo not given)	/	/	-67	.	.	?
CN(C)CCCNC(=O)/C(=C\c1ccc(-c2cccc([N+](=O)[O-])c2)o1)NC(=O)c1ccccc1	?	.	-66	.	?	.
COCCCn1c(SCC(=O)Nc2ccc(C)cc2)nc2ccccc2c1=O	.	.	-71	.	.	.
CC1CCC(NC(=O)c2ccc(CSc3nc4ccncc4n3Cc3ccc(F)cc3)cc2)CC1 (stereo not given)	?	.	-93.4	?	?	?
O=C(COc1ccccc1C(=O)OCC(=O)N1CCOCC1)Nc1ccc(Br)cc1	/	/	/	/	.	.
CC(=O)N1CN(C2CCCC2)Cc2c1sc1c2CCCC1	.	.	.	.	/	/
CCOC(=O)c1c(C)[nH]c(C(=O)N/N=C/c2ccc(OC)c(OC)c2)c1C	/	/	.	.	/	/
O=C(CSCc1ccc([N+](=O)[O-])cc1)N/N=C/c1ccncc1	.	.	-63	.	.	.
COC(=O)c1c(OCc2ccccn2)cc(=O)n2c1CCN(Cc1ccc3c(c1)CCCN3C)CC2	/	/	/	.	.	.
CCOC(=O)c1ccc(Oc2c(C)oc3cc(OS(C)(=O)=O)ccc3c2=O)cc1	?	.	-77	.	.	.
Cc1ccc(O)c(C(=O)C=Cc2ccccc2)c1	?	.	.	35µM	.	.
COc1ccc(C(=O)C[n+]2cc(Br)cc(Br)c2)cc1	/	/	/	/	.	.
O=C(COc1ccc(/C=N/NC(=O)c2cc3ccccc3o2)cc1Cl)Nc1ccccc1	?	8.9µM	/	.	?	?
CC1CCCN(CCOc2ccc3ccccc3c2Br)C1 (stereo not given)	?	?	-83	.	.	.
O=C(COc1ccccc1C(=O)Nc1ccccc1)NC1CCCCC1	/	/	/	/	.	.
Cc1ccc(S(=O)(=O)N2CCN(c3nc(-c4cnccn4)nc4ccccc34)CC2)cc1	/	/	/	/	.	.
Cc1ccc(NC(=S)NCCc2c[nH]c3ccccc23)c(C)c1	/	/	-90	.	/	/
COc1ccc(CCNC(=O)c2ccc(CS(=O)(=O)Cc3cccc(C)c3)o2)cc1OC	?	?	+!	40µM	.	.
COc1ccc(NC(C)C(=O)N/N=C/c2ccc([N+](=O)[O-])s2)cc1 (stereo not given)	.	.	?	.	8.9µM	13µM
Cc1onc(-c2ccccc2)c1C(=O)NC(=S)NNC(=O)c1ccc(O)cc1O	?	2.51µM	-95.3	.	.	.
Cn1c(=N)n(CC(=O)c2ccc(Br)s2)c2ccccc21	?	?	.	.	.	.
Cc1cc(/C=N/O)c(C)n1-c1ccccc1	?	.	.	.	.	.
COc1ccc(C(O)c2ncc(-c3ccccc3)[nH]2)cc1F (stereo not given)	/	/	-101	.	.	.
COc1ccc2c(c1)c(CC(=O)OCC(N)=O)c(C)n2C(=O)c1ccc(Cl)cc1	/	/	?	.	/	/
SMILES	Marburg entry inh	LASV entry inh	HCMV inh	FMDV antiviral	Vaccinia mCherry	Vaccinia Venus
COc1cccc(/C=N/n2c(N)c(S(=O)(=O)c3cccs3)c3nc4ccccc4nc32)c1	.	.	-61.6	.	/	/
COc1ccc(CN2CC[C@H]3C=CC[C@@H](C(=O)NCc4cccnc4)[C@H]3C2=O)cc1OC	/	/	/	/	.	.
COc1ccc(Cl)cc1NC(=O)c1cnc(N2CCCCC2)c2ccccc12	/	.	.	.	.	.
CCN(CC)S(=O)(=O)c1cccc(NC(=O)c2ccc(-n3nc(C)cc3C)cc2)c1	16µM	?	-83	20µM	?	?
Cc1noc(C)c1-c1cc(NCCN2CCOCC2)ncn1	/	/	/	.	/	/
O=C(NCCOc1nc(N2CCCCC2)nc(N2CCOCC2)n1)Nc1ccccc1	.	.	-77	.	.	.
O=S(=O)(c1ccc(Cl)cc1)c1snnc1-c1ccccc1	15.8µM	?	-103.9	10µM	?	?
C=CCN1C[C@H](C(=O)N(CCCN(C)C)C(=O)NCC)C[C@@H]2c3cccc4[nH]cc(c34)C[C@H]21	/	/	/	.	/	/
